Hit rate of the full screen: of about 2,300 compounds, about 170 (7.4%) were called active.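 The calls were made as follows: active = over 5% cells positive for green fluorescent reporter, or over 2% positive for both it and APC stain; inactive = the rest, inconclusive results apart.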 The entries come from a sample that favours actives as a whole.
Assay: intrinsic compound fluorescence in ER-HoxA9 progenitors, confirmation, artefact control for AML myeloid differentiation project, cell-based, flow cytometry, GFP/APC, Cherry Pick01 (AID 651707);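 also: range taken on the double positive population between DMSO and positive control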
Details: no estrogen, GFP autofluorescence flow cytometry, stronger effect = higher value

| Compound | fluorescence response |
| --- | --- |
| CC/C(=N\NC(=O)c1ccccc1O)c1c(O)n(Cc2ccccc2)c(=O)[nH]c1=O | 5.1% (active) |
